From PubChem BioAssay (NCI) come the findings set out here.

This is part of a sample that, as a whole, favours compounds with a hit. Of some 79,000 tested, about 15% had one in any assay. Values without a mark were called inactive. The source made the active and inactive calls. Cut-off read from the data, not from the text of the source: active = growth inhibition above about 70%; inactive = the rest.

Assay [1] is described as follows: NCI Yeast Anticancer Drug Screen. Data for the rad50 strain (AID 155).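 Note: 0% = growth of vehicle-only cultures of the same strain.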 The settings on record: S. cerevisiae rad50 strain growth inhibition, hits give high values. The method in brief:
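Growth of the mutant yeast was measured after compound exposure and referenced to vehicle-treated cultures.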

Assay [2] is described as follows: NCI Yeast Anticancer Drug Screen. Data for the mec2-1 strain (AID 157). Conditions: S. cerevisiae mec2-1 strain, hits give high values. In short, it runs like this:
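mec2-1 yeast strain, carrying an alteration in DNA damage repair or cell cycle control, was exposed to compounds; growth inhibition was measured relative to vehicle-treated controls.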

Assay [3] is described as follows: NCI Yeast Anticancer Drug Screen. Data for the sgs1 mgt1 strain (AID 161).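 Note: 0% = growth of cultures given vehicle only.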 Conditions: S. cerevisiae sgs1 mgt1 strain, hits give high values. In short, it runs like this:
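Growth of a repair-deficient yeast mutant was monitored after compound treatment and expressed as inhibition relative to vehicle-treated cultures.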

Assay [4] can be described thus: NCI Yeast Anticancer Drug Screen. Data for the cln2 rad14 strain (AID 165).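 Note: 0% = growth equal to vehicle treated cultures.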 Conditions: S. cerevisiae cln2 rad14 strain, hits give high values. The method in brief: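 Yeast carrying cln2 and rad14 alterations (cell cycle control and DNA damage repair) were exposed to compounds. Growth inhibition was measured against vehicle-treated controls.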
Assay [5] is described as follows: NCI Yeast Anticancer Drug Screen. Data for the bub3 strain (AID 167). Conditions: S. cerevisiae bub3 mutant strain, hits give high values. In short, it runs like this:
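Whole-cell yeast assay. The mutant strain was incubated with compounds, and growth inhibition was determined by comparison with vehicle-treated cells.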

Assay [6] can be described thus: NCI Yeast Anticancer Drug Screen. Data for the mlh1 rad18 strain (AID 175). The settings on record: S. cerevisiae mlh1 rad18 strain growth inhibition, hits give high values. In short, it runs like this: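 Growth inhibition of the yeast strain was measured after compound exposure and expressed relative to vehicle-treated controls. The strain carries defined defects in DNA damage repair.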

Where [7] appears, read: at 5.0 µM (retest, dose inferred, filed as 0.5).
Where [8] appears, read: at 50.0 µM (retest, dose inferred, filed as 5.0).

Regarding `CCOC(=O)c1[nH]cc(C)c1-c1ccc2c(-c3ccccc3)nc3ccccc3n12`, the growth inhibition is 5% in assay [1] (setting [7]); 65% in assay [1] (setting [8]); 44.8% in assay [1] (at 50.0 µM); 7% in assay [2] (setting [7]); 61% in assay [2] (setting [8]); 64.2% in assay [2] (at 50.0 µM). For the same compound, the growth inhibition was 3% in assay [3] (setting [7]); 70% (active) in assay [3] (setting [8]); 60.4% in assay [3] (at 50.0 µM); 12% in assay [4] (setting [7]); 81% (active) in assay [4] (setting [8]); 38.8% in assay [4] (at 50.0 µM). Besides, the growth inhibition in assay [5] (setting [7]) is 9%; in assay [5] (setting [8]), 79% (active); in assay [5] (at 50.0 µM) it was 40.6%; in assay [6] (setting [7]), 12%; in assay [6] (setting [8]), 73% (active); in assay [6] (at 50.0 µM), 69%.
`O=[N+]([O-])C1=Cc2cc(Cl)ccc2OC1c1cccc2ccccc12` (stereo not given): the growth inhibition in assay [1] (setting [7]) was 98% (active); in assay [1] (setting [8]), 83% (active); in assay [1] (at 50.0 µM), 80.5% (active); in assay [2] (setting [7]) it was 97% (active); in assay [2] (setting [8]), 81% (active); in assay [2] (at 50.0 µM), 88.2% (active). Moreover, the growth inhibition in assay [3] (setting [7]) is 97% (active); in assay [3] (setting [8]), 86% (active); in assay [3] (at 50.0 µM) it was 84.2% (active); in assay [4] (setting [7]) it was 97% (active); in assay [4] (setting [8]), 80% (active); in assay [4] (at 50.0 µM), 87.1% (active). The growth inhibition is 97% (active) in assay [5] (setting [7]); 91% (active) in assay [5] (setting [8]); 85.5% (active) in assay [5] (at 50.0 µM); 98% (active) in assay [6] (setting [7]); 87% (active) in assay [6] (setting [8]); 75.8% (active) in assay [6] (at 50.0 µM).
Regarding `C=CC(=O)Nc1ccccc1CC(c1c[nH]c2ccccc12)c1c[nH]c2ccccc12`, the growth inhibition in assay [1] (setting [7]) was 34%; in assay [1] (setting [8]), 34%; in assay [1] (at 50.0 µM) it was 85% (active); in assay [2] (setting [7]), 26%; in assay [2] (setting [8]), 26%; in assay [2] (at 50.0 µM), 73.7% (active). Also, the growth inhibition in assay [3] (setting [7]) is 34%; in assay [3] (setting [8]) it was 34%; in assay [3] (at 50.0 µM), 81.5% (active); in assay [4] (setting [7]) it was 12%; in assay [4] (setting [8]), 12%; in assay [4] (at 50.0 µM) it was 84.3% (active). For the same compound, the growth inhibition is 21% in assay [5] (setting [7]); 21% in assay [5] (setting [8]); 74.5% (active) in assay [5] (at 50.0 µM); 27% in assay [6] (setting [7]); 27% in assay [6] (setting [8]); 76.9% (active) in assay [6] (at 50.0 µM).
Regarding `Nc1c2c(=O)[nH]c(=O)c2c(N)c2c(=O)c3ccccc3c(=O)c12`, the growth inhibition was 36% in assay [1] (setting [7]); 53% in assay [1] (setting [8]); 78.2% (active) in assay [1] (at 50.0 µM); 21% in assay [2] (setting [7]); 47% in assay [2] (setting [8]); 35.8% in assay [2] (at 50.0 µM). The growth inhibition in assay [3] (setting [7]) is 50%; in assay [3] (setting [8]), 72% (active); in assay [3] (at 50.0 µM), 38%; in assay [4] (setting [7]), -26%; in assay [4] (setting [8]), 41%; in assay [4] (at 50.0 µM), 34.5%. The growth inhibition in assay [5] (setting [7]) is 21%; in assay [5] (setting [8]) it was 78% (active); in assay [5] (at 50.0 µM), 29.4%; in assay [6] (setting [7]), 30%; in assay [6] (setting [8]) it was 59%; in assay [6] (at 50.0 µM), 60.6%.
With `CN(C)CC1CCc2c(ccc3ccccc23)C1=O` (stereo not given), the growth inhibition in assay [1] (setting [7]) was 8%; in assay [1] (setting [8]), 68%; in assay [1] (at 50.0 µM) it was 69%; in assay [2] (setting [7]), -16%; in assay [2] (setting [8]) it was 28%; in assay [2] (at 50.0 µM) it was 66.8%. In addition, the growth inhibition in assay [3] (setting [7]) is 29%; in assay [3] (setting [8]) it was 76% (active); in assay [3] (at 50.0 µM), 71.1% (active); in assay [4] (setting [7]), 12%; in assay [4] (setting [8]) it was 46%; in assay [4] (at 50.0 µM), 39.7%. For the same compound, the growth inhibition in assay [5] (setting [7]) was 19%; in assay [5] (setting [8]) it was 82% (active); in assay [5] (at 50.0 µM), 58.8%; in assay [6] (setting [7]) it was 40%; in assay [6] (setting [8]), 78% (active); in assay [6] (at 50.0 µM) it was 53.8%.
As to `CCN(CCCOc1ccccc1)CCN(CC)CCCOc1ccccc1`, the growth inhibition in assay [1] (setting [7]) was 1%; in assay [1] (setting [8]), 13%; in assay [1] (at 50.0 µM), 34.5%; in assay [2] (setting [7]), 19%; in assay [2] (setting [8]), 38%; in assay [2] (at 50.0 µM), 33.2%. Also, the growth inhibition in assay [3] (setting [7]) was 1%; in assay [3] (setting [8]) it was 59%; in assay [3] (at 50.0 µM), 60.9%; in assay [4] (setting [7]), 0%; in assay [4] (setting [8]) it was 11%; in assay [4] (at 50.0 µM), 73.2% (active). Besides, the growth inhibition in assay [5] (setting [7]) was 2%; in assay [5] (setting [8]) it was 14%; in assay [5] (at 50.0 µM), 42%; in assay [6] (setting [7]), 15%; in assay [6] (setting [8]), 44%; in assay [6] (at 50.0 µM) it was 35.6%.
With `O=C1OC(=O)C2C1C1(c3ccccc3)OC2(c2ccccc2)c2c(Br)c(Br)c(Br)c(Br)c21` (stereo not given), the growth inhibition in assay [1] (setting [7]) is 23%; in assay [1] (setting [8]), 99% (active); in assay [1] (at 50.0 µM), 98.8% (active); in assay [2] (setting [7]), 25%; in assay [2] (setting [8]), 100% (active); in assay [2] (at 50.0 µM), 99.4% (active). The growth inhibition in assay [3] (setting [7]) was 15%; in assay [3] (setting [8]), 99% (active); in assay [3] (at 50.0 µM), 99.2% (active); in assay [4] (setting [7]), 18%; in assay [4] (setting [8]), 99% (active); in assay [4] (at 50.0 µM), 98.6% (active). In addition, the growth inhibition in assay [5] (setting [7]) is 2%; in assay [5] (setting [8]), 99% (active); in assay [5] (at 50.0 µM), 98.7% (active); in assay [6] (setting [7]), 38%; in assay [6] (setting [8]) it was 99% (active); in assay [6] (at 50.0 µM) it was 98.2% (active).
Regarding `CC(C)N(CCOc1ccc(/C=C/c2ccccc2)cc1)C(C)C`, the growth inhibition was 4% in assay [1] (setting [7]); 1% in assay [1] (setting [8]); 12.1% in assay [1] (at 50.0 µM); 4% in assay [2] (setting [7]); 1% in assay [2] (setting [8]); -1.45% in assay [2] (at 50.0 µM). Further, the growth inhibition in assay [3] (setting [7]) is 8%; in assay [3] (setting [8]) it was 2%; in assay [3] (at 50.0 µM), 55.9%; in assay [4] (setting [7]), 6%; in assay [4] (setting [8]) it was 2%; in assay [4] (at 50.0 µM), 8.5%. Moreover, the growth inhibition in assay [5] (setting [7]) is 4%; in assay [5] (setting [8]), -3%; in assay [5] (at 50.0 µM), 75.8% (active); in assay [6] (setting [7]) it was 6%; in assay [6] (setting [8]), 4%; in assay [6] (at 50.0 µM), 9.3%.
Regarding `Nc1ccc2ccccc2c1N=Nc1ccccc1`, the growth inhibition was 6% in assay [1] (setting [7]); 97% (active) in assay [1] (setting [8]); 98.3% (active) in assay [1] (at 50.0 µM); 0% in assay [2] (setting [7]); 99% (active) in assay [2] (setting [8]); 99% (active) in assay [2] (at 50.0 µM). For the same compound, the growth inhibition in assay [3] (setting [7]) is 3%; in assay [3] (setting [8]) it was 98% (active); in assay [3] (at 50.0 µM), 99.1% (active); in assay [4] (setting [7]), -8%; in assay [4] (setting [8]), 96% (active); in assay [4] (at 50.0 µM) it was 96.6% (active). The growth inhibition in assay [5] (setting [7]) is 0%; in assay [5] (setting [8]), 98% (active); in assay [5] (at 50.0 µM) it was 98.5% (active); in assay [6] (setting [7]), 2%; in assay [6] (setting [8]) it was 92% (active); in assay [6] (at 50.0 µM) it was 97.6% (active).
Turning to `O=C1c2ccccc2CN1Cc1ccc(Cl)c(Cl)c1`, the growth inhibition is -1% in assay [1] (setting [7]); 93% (active) in assay [1] (setting [8]); 84.4% (active) in assay [1] (at 50.0 µM); -3% in assay [2] (setting [7]); 95% (active) in assay [2] (setting [8]); 42.2% in assay [2] (at 50.0 µM). The growth inhibition in assay [3] (setting [7]) was -1%; in assay [3] (setting [8]), 96% (active); in assay [3] (at 50.0 µM), 93.1% (active); in assay [4] (setting [7]), -1%; in assay [4] (setting [8]) it was 81% (active); in assay [4] (at 50.0 µM) it was 45.5%. In addition, the growth inhibition is 3% in assay [5] (setting [7]); 92% (active) in assay [5] (setting [8]); 79.4% (active) in assay [5] (at 50.0 µM); -2% in assay [6] (setting [7]); 91% (active) in assay [6] (setting [8]); 65% in assay [6] (at 50.0 µM).
